Mot1-301 SUMO: yeast Mot1-301 growth rescue at high temperature, primary screen, SUMOylation pathway inhibitor project, S. cerevisiae, ATP luminescence, 38.5C. AID 2716, 2010. growth rescue, % at 18.8 µM. 1% of 320,000 active. S. cerevisiae Mot1-301 growth rescue; percent above DMSO median, 100 means doubled;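 active = every valid replicate shows activation above 250% relative to neutral control wells; inactive = the rest, any valid replicate at or below 250%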;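 note: OY570 slx delta 5 strain wells were the positive control but not used for scaling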
N-glyco inh: increase of ERlucT glycosylation luciferase signal, primary screen, N-linked glycosylation inhibitor project, D54 ERlucT cells, luminescence, set 2; D54 ERlucT glycosylation luciferase reporter, 24 h; percent of 100 nM tunicamycin response; 0.23% of 360,000 active; reporter increase, % at 12.5 µM;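 active = mean luciferase reporter signal, scaled so untreated is 0 and the glycosylation-blocking control 100, at or above a set limit in every replicate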;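 note: luciferase carries N-glycosylation sites so blocking glycosylation raises the light; 0% = median of neutral control wells and 100% = median of 100 nM tunicamycin wells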
ALR inh: inhibitors of human ALR sulfhydryl oxidase, primary screen, biochemical, H2O2 detection, HRP-luminol luminescence, single point; 3.8% of 290,000 active; inhibition, % (test concentration not listed); purified ALR, DTT oxidation;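 active = mean replicate inhibition above about 79%, with every replicate also reaching it, limit read from the data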
Target sequence (P55789 whole entry, looked up): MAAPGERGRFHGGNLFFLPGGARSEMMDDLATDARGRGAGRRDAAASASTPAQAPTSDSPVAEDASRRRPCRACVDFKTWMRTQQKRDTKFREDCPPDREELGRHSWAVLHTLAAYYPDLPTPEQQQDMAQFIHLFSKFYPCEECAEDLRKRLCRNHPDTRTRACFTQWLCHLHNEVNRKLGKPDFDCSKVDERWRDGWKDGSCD
CASP6 VEID inh: human caspase-6 inhibitors, primary screen, biochemical, VEID-R110 fluorescence, single point, set 2 | P55212 | purified caspase-6, Z-VEID-R110 cleavage fluorescence | inhibition, % at 12.5 µM | 0.53% of 350,000 active;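 active = mean inhibition across replicates at least about 35%, with every replicate also reaching that limit, limit read from the data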;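 note: 0% = median of neutral control wells and 100% = no fluorescence left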
Target sequence (P55212 24-179 limits assumed): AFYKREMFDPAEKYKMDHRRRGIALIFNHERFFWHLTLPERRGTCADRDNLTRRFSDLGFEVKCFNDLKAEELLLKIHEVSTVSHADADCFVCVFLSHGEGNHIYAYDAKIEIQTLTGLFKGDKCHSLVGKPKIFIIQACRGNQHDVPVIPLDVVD
Target sequence (P55212 194-293 limits assumed): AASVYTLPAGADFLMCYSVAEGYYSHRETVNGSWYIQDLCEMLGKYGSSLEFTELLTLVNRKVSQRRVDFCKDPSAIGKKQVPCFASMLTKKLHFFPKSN
NSD2 HMT inh: NSD2 histone methyltransferase inhibitors, primary screen, biochemical, AlphaScreen, single concentration, set 2; Histone-lysine N-methyltransferase NSD2 (Homo sapiens), O96028; NSD2 peptide methylation, 120 min; inhibition, % at 12.5 µM; 0.54% of 310,000 active; AID 743445, 2014; in the data active = inhibition above about 50%
CDK5 inh: inhibitors of human CDK5/p35 kinase, primary screen, biochemical, single concentration. Recombinant CDK5/p35, ADP-Glo luminescence, 60 min. 0.01% of 330,000 active. inhibition, % at 10 µM;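 active = highest replicate inhibition of at least 50% and at least 75% of replicates reaching 50%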;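 note: plate controls were DMSO neutral control for no effect and GW8510 at 10 µM for full effect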
Active calls of the source: *. Shown are actives, neighbours in structure and some others; about 3.9% of the full set was active somewhere.

`CC(C)C#Cc1cnc2c(c1)C(=O)N([C@H](C)CO)C[C@@H](C)[C@@H](CN(C)Cc1cncnc1)O2` gave CASP6 VEID inh -4.
COc1ccccc1-n1cccc1C=O was read as Mot1-301 SUMO 659*, N-glyco inh -1, ALR inh -8, CASP6 VEID inh 2, NSD2 HMT inh -1 and CDK5 inh -1.
For Cc1cc(C(=O)N2CCCC(C(=O)c3cccc(C(F)(F)F)c3)C2)n[nH]1 (stereo unspecified) the results were Mot1-301 SUMO -16, N-glyco inh -1, ALR inh 2, CASP6 VEID inh -2, NSD2 HMT inh -1 and CDK5 inh 2.
CN(C)CC(=O)N[C@@H]1CC[C@H](CCn2cc(C3CC3)nn2)O[C@@H]1CO was read as CASP6 VEID inh -4.
For C/C=C/C(=O)OCC(=O)Nc1ccc(SC(F)F)cc1 the results were Mot1-301 SUMO -26, N-glyco inh 0, ALR inh 99*, CASP6 VEID inh -1, NSD2 HMT inh 0 and CDK5 inh 1.
C[C@H](CO)N1C[C@H](C)[C@H](CN(C)Cc2ccccc2)Oc2ncc(C#Cc3cccnc3)cc2C1=O was read as CASP6 VEID inh 0.
Screening Cc1ccnc(NC(c2ccccn2)c2c(C)[nH]c3ccccc23)c1 (stereo unspecified) returned Mot1-301 SUMO -11, N-glyco inh -4, ALR inh 98*, CASP6 VEID inh -1, NSD2 HMT inh 2 and CDK5 inh -2.
Cc1ccccc1CSc1nccn1-c1ccccc1 was read as Mot1-301 SUMO 19, N-glyco inh 1, ALR inh 99*, NSD2 HMT inh 1 and CDK5 inh 0.
Screening O=C(c1ccco1)N1CCN=C1SCc1ccccc1Cl returned Mot1-301 SUMO -17, N-glyco inh -4, ALR inh 99*, CASP6 VEID inh -1 and CDK5 inh 0.
For CNC(=O)c1ccc(-c2sc3nc(N4CCOCC4)c4c(c3c2N)CC(C)(C)OC4)o1 the results were Mot1-301 SUMO 212, N-glyco inh 9, ALR inh 99*, NSD2 HMT inh -1 and CDK5 inh -1.
Screening COc1ccc(-c2n[nH]c(=S)n2-c2ccc(C)cc2)cc1OC returned Mot1-301 SUMO 23, N-glyco inh 3, ALR inh 89*, CASP6 VEID inh -2, NSD2 HMT inh -2 and CDK5 inh 1.
CNC(=O)c1cc(Nc2nnc(-c3ccc(O)cc3)c3ccccc23)ccc1OC was read as Mot1-301 SUMO inactive, N-glyco inh 4, ALR inh 98*, CASP6 VEID inh 6, NSD2 HMT inh 0 and CDK5 inh 0.
`O=C(C1=C(O)C(=O)N(c2nc3ccc(Cl)cc3s2)C1c1ccco1)c1ccco1` (stereo unspecified) gave Mot1-301 SUMO 70, N-glyco inh 0, ALR inh 40, CASP6 VEID inh 88*, NSD2 HMT inh 0 and CDK5 inh -1.
CCOc1ccc(C2Nc3ccc4ccccc4c3-c3c2c(=O)oc2ccccc32)cc1 (stereo unspecified) was read as Mot1-301 SUMO -10, N-glyco inh 12, ALR inh -3, NSD2 HMT inh -1 and CDK5 inh -2.
For O=C(NCc1ccc(Cl)cc1Cl)c1ccc2nc[nH]c2c1 the results were Mot1-301 SUMO -9, N-glyco inh -1, ALR inh 67, NSD2 HMT inh -2 and CDK5 inh 0.
Screening CCN(CC)c1ccc(/C=C(/C#N)C(=O)NC(C)C)o1 returned Mot1-301 SUMO -9, N-glyco inh -3, ALR inh 99*, CASP6 VEID inh -4, NSD2 HMT inh 6 and CDK5 inh -2.
Screening CCn1c(=O)c2cc(C(=O)NCCN3CCOCC3)sc2c2ccccc21 returned Mot1-301 SUMO 3, N-glyco inh 4, ALR inh 94*, CASP6 VEID inh 0 and CDK5 inh 1.
CCNC(=O)NC(=O)CSc1ccc2ccccc2c1 was read as Mot1-301 SUMO 9, N-glyco inh -4, ALR inh 98*, CASP6 VEID inh -2, NSD2 HMT inh -2 and CDK5 inh 0.
`O=C(COC(=O)CNC(=O)c1ccco1)NCCN1C(=O)CSC1=O` gave Mot1-301 SUMO 320*, N-glyco inh 2, ALR inh -3, NSD2 HMT inh 6 and CDK5 inh 5.
`CC1(C)C(=O)Nc2ccccc2N1C(=O)CN1C(=O)c2ccccc2C1=O` gave Mot1-301 SUMO 12, N-glyco inh -1, NSD2 HMT inh -5 and CDK5 inh 0.
`CCCc1cn(CC[C@@H]2CC[C@H](NC(=O)C3CCCCC3)[C@@H](CO)O2)nn1` gave CASP6 VEID inh 2.
COc1ccc(-c2nc3c(C(=O)NCCN(C)C)cccc3c3ccccc23)cc1 was read as N-glyco inh 37*, CASP6 VEID inh -15, NSD2 HMT inh 4 and CDK5 inh -1.
COc1cc(C(O)c2nc3ccccc3n2C(C)C)cc(OC)c1OC (stereo unspecified) was read as Mot1-301 SUMO -6, N-glyco inh 4, ALR inh -5, CASP6 VEID inh 1, NSD2 HMT inh -3 and CDK5 inh 13.
`COc1ccc(-c2cn(CCC(=O)O)c(-c3ccncc3)n2)cc1` gave Mot1-301 SUMO 4, N-glyco inh 5, ALR inh 69, CASP6 VEID inh 0 and CDK5 inh -2.
For CO[C@@H]1CN(C)C(=O)c2ccc(NC(=O)C3CCC3)cc2OC[C@@H](C)N(CC2CCCCC2)C[C@@H]1C the results were CASP6 VEID inh -1.
`COc1cccc(C(=O)N/N=C(\C)c2ccc(NC(=O)Cc3ccccc3)cc2)c1OC` gave Mot1-301 SUMO 5, N-glyco inh -5, ALR inh -6, CASP6 VEID inh 3, NSD2 HMT inh -2 and CDK5 inh 0.
Screening CN(C)c1ccc(CNS(=O)(=O)c2ccc3c(c2)NC(=O)CS3)cc1 returned Mot1-301 SUMO 17, N-glyco inh 0, ALR inh 99*, CASP6 VEID inh 3, NSD2 HMT inh 15 and CDK5 inh -6.
For Cc1ccccc1S(=O)(=O)NCC[C@H]1CC[C@@H](NC(=O)C2CCC2)[C@@H](CO)O1 the results were CASP6 VEID inh -2.
`COCCNC(=O)C[C@H]1CC[C@H]2[C@@H](COc3ccc(NC(=O)c4cc(C)on4)cc3C(=O)N2C)O1` gave CASP6 VEID inh -3.

Screens deposited in PubChem BioAssay by Broad Institute.
